We go through 10 molecules from PubChem BioAssay.

Molecules are shown by their SMILES. Activity calls are given as the source filed them. Unless noted, no rule for the calls is given here.

Assay [1] is described as follows: resazurin metabolic signal in HepG2 cells – cell-based, resazurin fluorescence, 24 h, PK04 Diversity Set, profiling panel (AID 1172). The note with it: HepG2 viability, higher = more signal. On the technique in general: Alamar Blue is a resazurin reagent that responds to reducing activity.
The nature of assay [2]: budding yeast growth changes without added modifier – OD600, strain BY4716, 24 h, basal condition, primary screen (AID 1173). The note with it: S. cerevisiae BY4716 growth, OD600, 24 h; higher = more signal, called active from +8 up or from −8 down.
Assay [3] in a line: viability profiling in MM1S myeloma cells – cell-based, resazurin fluorescence, basal, 24 h, PK04 Diversity Set, profiling panel (AID 1174). Particulars: higher = more signal, called active from +8 up or from −8 down.
In assay [4] the target is Dihydroorotate dehydrogenase (quinone), mitochondrial (Plasmodium falciparum (isolate 3D7)) (UniProt Q08210). Briefly: inhibition of P. falciparum DHODH – biochemical, C-terminal His tag, absorbance 600 nm, primary screen (AID 1175).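 Also: recombinant parasite enzyme with a five histidine tag at its C terminus.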 Particulars: PfDHODH enzyme, DCIP absorbance 600 nm; higher = more signal, called active from +8 up or from −8 down.
The nature of assay [5]: inhibition of PAO1 biofilm formation – strain PAO1, LB-PBS medium, absorbance 600 nm, primary screen (AID 1176). The note with it: P. aeruginosa PAO1 growth/biofilm, A600, 12 h; higher = more signal.
Assay [6] is described as follows: growth modulation of vineyard yeast isolate – strain RM11-1a, OD600, basal, 24 h, primary screen (AID 1177).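 Also: cultures grown under basal conditions with no added stressor.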 Particulars: S. cerevisiae RM11-1a growth, OD600, 24 h; higher = more signal, called active from +8 up or from −8 down.
Assay [7] can be described thus: growth of efflux-deficient E. coli DRC39 – strain DRC39, OD650, 24 h, E. coli filamentation inducers, primary screen (AID 1178).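 Also: growth measured as culture turbidity by optical density at 650 nm.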 The note with it: E. coli DRC39 acrAB, higher = more signal, called active from +8 up or from −8 down.
The nature of assay [8]: growth of efflux-deficient E. coli DRC39 – strain DRC39, OD650, 48 h, E. coli filamentation inducers, primary screen (AID 1179).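 Also: screen aims at cell division blockers that make cells filament.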 Particulars: E. coli DRC39 delta-acrAB growth, higher = more signal, called active from +8 up or from −8 down.
A short description of assay [9]: viability profiling in RPMI8226 myeloma cells – cell-based, resazurin fluorescence, basal, 24 h, PK04 Diversity Set, profiling panel (AID 1180).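 Also: RPMI8826 multiple myeloma cell line at 5000 cells per well.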 The note with it: higher = more signal.
The target of assay [10] is E3 ubiquitin-protein ligase XIAP (Homo sapiens) (UniProt P98170). Briefly: small molecules binding XIAP protein – biophysical, small-molecule microarray, fluorescence 635 nm, primary screen (AID 1181).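 Also: score merges 667 nm emission and signal to noise over triplicate slides.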 Particulars: higher = more signal.
Assay [11] deals with XIP peptide (Xip251-270) binding. The assay can be described thus: XIP fragment 251-270 binding compounds – biochemical, small-molecule microarray, fluorescence 635/667 nm, 0.1 µg/mL protein, primary screen (AID 1182). Particulars: fluorescent protein binding, 635 nm, higher = more signal, called active from +8 up or from −8 down.
The next assay deals with XIP peptide (Xip251-270). Briefly: compounds binding XIP fragment 251-270 – biochemical, small-molecule microarray, fluorescence 635/667 nm, 0.5 µg/mL protein, primary screen (AID 1183). Particulars: fluorescence 635 nm, higher = more signal.
Assay [12] can be described thus: blood-stage malaria parasite viability loss – strain 3D7, DAPI fluorescence, 100 nL, primary screen (AID 1184).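 Also: parasites grown inside human red blood cells in medium with human serum.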 Particulars: P. falciparum 3D7 growth, 3 d, higher = more signal.
Assay [13] addresses Homeobox protein Hox-A13 (Mus musculus) (UniProt Q62424). Briefly: disruptors of Hoxa13 oligonucleotide interaction – biochemical, fluorescence polarization, labeled oligonucleotide, primary screen (AID 1185). Particulars: Hoxa13:DNA binding, 15 min, higher = more signal, called active from +8 up or from −8 down. (Polarisation of emitted light reports the rotation of a fluorescent probe.)

A short description of assay [14]: blockers of DNA damage checkpoint Chk1 activation – imaging, HeLa, hydroxyurea, phospho-Chk1 antibody, percent positive cells, primary screen (AID 1186). The note with it: hydroxyurea-induced phospho-Chk1 immunofluorescence imaging, higher = more signal.
Assay [15] can be described thus: blockers of DNA damage checkpoint Chk1 activation – imaging, HeLa, hydroxyurea, phospho-Chk1 nuclear intensity, primary screen (AID 1187). The note with it: hydroxyurea-induced phospho-Chk1 immunofluorescence imaging, higher = more signal.

Sequence of Homeobox protein Hox-A13 (Mus musculus) (Q62424 whole entry, looked up): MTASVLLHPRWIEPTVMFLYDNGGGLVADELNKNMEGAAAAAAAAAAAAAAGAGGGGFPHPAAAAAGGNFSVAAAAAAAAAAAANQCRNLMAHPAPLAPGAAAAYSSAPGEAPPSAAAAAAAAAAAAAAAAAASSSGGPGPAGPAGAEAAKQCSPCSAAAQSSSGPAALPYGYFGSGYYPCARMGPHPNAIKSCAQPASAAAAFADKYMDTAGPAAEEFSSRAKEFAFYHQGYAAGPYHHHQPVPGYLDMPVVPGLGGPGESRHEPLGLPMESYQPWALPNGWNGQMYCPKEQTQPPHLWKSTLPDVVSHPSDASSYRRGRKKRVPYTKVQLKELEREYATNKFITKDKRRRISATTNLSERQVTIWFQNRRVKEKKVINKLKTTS
Sequence of E3 ubiquitin-protein ligase XIAP (Homo sapiens) (P98170 whole entry, looked up, the tested form may be a part): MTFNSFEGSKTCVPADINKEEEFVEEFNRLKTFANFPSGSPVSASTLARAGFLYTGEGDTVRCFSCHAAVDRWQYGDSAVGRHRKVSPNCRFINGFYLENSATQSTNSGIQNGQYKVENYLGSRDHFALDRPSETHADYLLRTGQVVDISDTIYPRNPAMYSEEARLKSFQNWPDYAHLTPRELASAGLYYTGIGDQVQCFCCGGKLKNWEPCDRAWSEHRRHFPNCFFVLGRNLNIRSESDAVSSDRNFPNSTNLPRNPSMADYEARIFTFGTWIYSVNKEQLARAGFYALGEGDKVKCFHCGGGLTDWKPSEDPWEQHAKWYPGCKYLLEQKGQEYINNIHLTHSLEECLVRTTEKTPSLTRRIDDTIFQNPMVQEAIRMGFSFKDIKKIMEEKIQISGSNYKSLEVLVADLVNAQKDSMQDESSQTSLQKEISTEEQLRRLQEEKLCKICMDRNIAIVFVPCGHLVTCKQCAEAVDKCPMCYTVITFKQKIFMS
Sequence of Dihydroorotate dehydrogenase (quinone), mitochondrial (Plasmodium falciparum (isolate 3D7)) (Q08210 whole entry, looked up): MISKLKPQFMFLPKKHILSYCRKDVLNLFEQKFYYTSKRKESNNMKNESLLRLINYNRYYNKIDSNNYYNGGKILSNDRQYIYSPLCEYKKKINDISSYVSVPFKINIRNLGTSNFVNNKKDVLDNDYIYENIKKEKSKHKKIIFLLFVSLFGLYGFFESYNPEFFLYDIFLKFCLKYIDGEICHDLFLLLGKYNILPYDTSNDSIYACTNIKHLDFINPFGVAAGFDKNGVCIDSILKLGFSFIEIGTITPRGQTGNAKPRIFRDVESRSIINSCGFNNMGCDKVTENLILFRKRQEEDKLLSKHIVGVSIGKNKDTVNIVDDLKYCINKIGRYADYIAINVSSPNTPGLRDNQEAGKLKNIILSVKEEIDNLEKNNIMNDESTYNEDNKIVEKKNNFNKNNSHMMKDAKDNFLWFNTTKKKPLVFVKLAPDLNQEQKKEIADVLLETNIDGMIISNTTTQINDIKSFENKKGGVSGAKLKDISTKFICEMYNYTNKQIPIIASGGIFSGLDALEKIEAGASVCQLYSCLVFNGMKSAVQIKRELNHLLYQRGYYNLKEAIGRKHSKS

Regarding `COCCOC(=O)N1C(=O)[C@@]2(c3cc(C#CCCO)ccc31)[C@H](C(N)=O)[C@H]1C(=O)O[C@H](c3ccccc3)[C@H](c3ccccc3)N1[C@@H]2c1ccc(OCCO)cc1`, the z-score in assay [1] was -0.639; in assay [2], 1.21 (inactive); in assay [3], -0.479 (inactive); in assay [5] it was 1.56 (inactive); in assay [6], 2.16 (inactive); in assay [7] it was -0.138 (inactive). Further, the z-score was 0.386 (inactive) in assay [8]; -0.621 in assay [9]; -0.624 in assay [12]; -1.24 (inactive) in [13]; 0.0923 (inactive) in assay [14]; -0.0574 (inactive) in assay [15]. For the same molecule, the composite z-score in [4] is 0.46 (inactive); in assay [10], 0.409; in assay [11] it was 1.56 (inactive); in the assay with XIP peptide (Xip251-270), 0.769.
As to `NC(=O)NCC#Cc1ccc2c(c1)[C@]1(C(=O)N2)[C@H](C(=O)N2CCN(c3ncccn3)CC2)[C@H]2C(=O)O[C@H](c3ccccc3)[C@H](c3ccccc3)N2[C@@H]1c1ccc(OCCO)cc1`, the z-score is 0.906 in [1]; 2.6 (inactive) in [2]; 0.0294 (inactive) in [3]; 1.91 (inactive) in assay [5]; 3.91 (inactive) in assay [6]; 0.436 (inactive) in [7]. The z-score in assay [8] is -0.114 (inactive); in assay [9], 0.0901; in assay [12], -0.232; in [13] it was -1.02 (inactive); in assay [14], -0.216 (inactive); in assay [15], -0.0071 (inactive). Besides, the composite z-score in assay [4] is -0.238 (inactive); in [10], -0.202; in assay [11], -0.134 (inactive); in the assay with XIP peptide (Xip251-270) it was 0.193.
As for `C=C[C@@H](OC)[C@H](OC(=O)Nc1ccc(OC)cc1)c1ccc(OC)c(O)c1`, the z-score in assay [1] was 0.358; in [2], -1.19 (inactive); in [3], -0.143 (inactive); in assay [5], 0.295 (inactive); in assay [6] it was 0.445 (inactive); in assay [7], 0.724 (inactive). The z-score in assay [8] is 0.367 (inactive); in [9] it was 0.185; in assay [12], 1.46; in assay [13], -2.54 (inactive); in [14] it was 1.11 (inactive); in assay [15], 1.39 (inactive). The composite z-score in [4] is -0.0589 (inactive); in assay [10], 0.431; in [11] it was 2.2 (inactive); in the assay with XIP peptide (Xip251-270), 0.462.
Turning to `CCCNC(=O)[C@@]1(Sc2ccc(C)cc2)CC(=O)N(C2CCCCC2)[C@@H]1c1ccc(CO)cc1I`, the z-score in [1] is -0.0096; in assay [2], -1.07 (inactive); in [3] it was 0.0674 (inactive); in assay [5], 0.627 (inactive); in assay [6] it was -1.15 (inactive); in assay [7], 0.29 (inactive). Also, the z-score in [8] was 0.0883 (inactive); in [9], -1.1; in assay [12], -0.688; in [13], -4.72 (inactive); in assay [14] it was 0.493 (inactive); in assay [15], 0.252 (inactive). Moreover, the composite z-score in assay [4] was -0.198 (inactive); in assay [10], -0.321; in assay [11], 0.398 (inactive); in the assay on XIP peptide (Xip251-270), 0.372.
As for `Cc1cccc([C@H]2C[C@H]3C(I)=C[C@@H]2C(=O)[C@]32CO2)c1`, the z-score in assay [1] was 0.644; in [2], -10.5 (active); in [3], -0.415 (inactive); in assay [5] it was 0.531 (inactive); in assay [6] it was -0.639 (inactive); in assay [7] it was -0.545 (inactive). The z-score in assay [8] is -1.15 (inactive); in assay [9], 0.305; in [12] it was 1.22; in [13] it was -1.53 (inactive); in assay [14] it was -0.33 (inactive); in assay [15], -0.466 (inactive). Moreover, the composite z-score in assay [4] was 0.284 (inactive); in [10], 0.49; in assay [11] it was 0.162 (inactive); in the assay with XIP peptide (Xip251-270), -0.452.
Turning to `COc1ccc([Si](C)(C)[C@@H]2[C@@H](CC(=O)N3Cc4ccccc4C[C@H]3CO)O[C@]3(C(=O)N(c4ccccc4)c4ccccc43)[C@H]2C)cc1`, the z-score in assay [1] was -1.05; in assay [2], 0.318 (inactive); in [3], -2.64 (inactive); in assay [5], 0.626 (inactive); in assay [6], 2.42 (inactive); in assay [7], 0.33 (inactive). Moreover, the z-score in [8] is -0.165 (inactive); in [9], -4.45; in assay [12] it was -2.38; in [13], -4.85 (inactive); in [14], -0.0103 (inactive); in [15] it was -0.192 (inactive). In addition, the composite z-score in assay [4] was 1.13 (inactive); in assay [10] it was 2.42; in assay [11], 3.93 (inactive); in the assay with XIP peptide (Xip251-270) it was 0.546.
As to `C=CCC(OC(C)=O)[C@@H]1[C@@H](N(Cc2ccc(-c3cccc(C(F)(F)F)c3)o2)C(=O)c2ccc(C)cc2)c2cc(OCCCO)ccc2N1C(=O)Cc1ccc(OC)cc1` (stereo not given in full), the z-score in assay [1] was 0.91; in assay [2] it was -0.455 (inactive); in [3] it was 0.104 (inactive); in assay [5], -0.194 (inactive); in assay [6] it was 0.74 (inactive); in assay [7] it was 0.145 (inactive). In addition, the z-score was 1.11 (inactive) in assay [8]; 1.11 in assay [9]; -0.549 in assay [12]; -0.791 (inactive) in assay [13]; -0.159 (inactive) in assay [14]; 0.0947 (inactive) in [15]. The composite z-score in assay [4] was -1.55 (inactive); in assay [10] it was 0.0871; in assay [11], -0.635 (inactive); in the assay with XIP peptide (Xip251-270) it was -0.0047.
`Cc1ccccc1C(O)C1C=CC2C(=O)NC(=O)C2N1Nc1ccc(Cl)cc1Cl` (stereo not given): the z-score in [1] was -2.17; in assay [2], -9.05 (active); in assay [3], -1.03 (inactive); in [5], 1.15 (inactive); in [6], 0.251 (inactive); in assay [7], -0.511 (inactive). Further, the z-score in assay [8] was -0.963 (inactive); in [9], -1.25; in assay [12] it was 0.254; in [13], -5.08 (inactive); in assay [14], 0.165 (inactive); in [15], -0.016 (inactive). Also, the composite z-score in assay [4] was 0.107 (inactive); in assay [10] it was 2.02; in [11], 3.24 (inactive); in the assay on XIP peptide (Xip251-270), 0.693.
Regarding `CC(C)N1CC=CC23O[C@@H]4/C=C\CCCOC(=O)C4[C@H]2C(=O)N(CCCCCCO)[C@@H]3C1=O` (stereo not given in full), the z-score in [1] is 0.95; in [2], -1.13 (inactive); in assay [3], 1.3 (inactive); in assay [5], -0.401 (inactive); in assay [6] it was 0.0759 (inactive); in [7], 1.62 (inactive). Moreover, the z-score is 1.93 (inactive) in assay [8]; 0.708 in assay [9]; -0.064 in assay [12]; -5.14 (inactive) in assay [13]; -0.765 (inactive) in assay [14]; -0.0806 (inactive) in [15]. The composite z-score was -0.475 (inactive) in [4], 0.0537 in assay [10], 1.15 (inactive) in [11] and -0.853 in the assay with XIP peptide (Xip251-270).
On to `O=C1C2C=CC(C(O)c3ccc(I)cc3)N(Nc3ccccc3)C2C(=O)N1c1ccccc1` (stereo not given), for which the z-score was -1.04 in assay [1]; -2.16 (inactive) in [2]; -1.38 (inactive) in assay [3]; 1.58 (inactive) in assay [5]; -0.208 (inactive) in assay [6]; -1.07 (inactive) in [7]. Besides, the z-score was -0.28 (inactive) in [8]; -0.312 in assay [9]; 0.83 in [12]; -2.67 (inactive) in [13]; -0.007 (inactive) in assay [14]; -1.05 (inactive) in [15]. For the same molecule, the composite z-score in [4] was 0.45 (inactive); in assay [10], 0.162; in assay [11], 0.393 (inactive); in the assay on XIP peptide (Xip251-270), 0.702.
